Reference: the supplement of paper PMC8728848
This is one part of a sample in which the strongest signals are shown more often than they occur.

How the values were obtained:
Assay in all cases: glycan array binding signal (z-score within array); higher = stronger binding
Conditions in all cases: glycan notation: IUPAC condensed, linker removed
GalNAc(a1-3)Gal = biological target: GalNAc(a1-3)Gal
Summary of the method: (§1)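 Columns mapping to the same glycan were averaged after glycan names were converted to IUPAC-condensed notation. The data come from 3228 arrays in the Consortium for Functional Glycomics database, limited to those with an available protein sequence. Binding is reported as a within-array Z-score averaged across arrays of one protein sequence and across linkers.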

GalNAc(a1-3)GalNAc = biological target: GalNAc(a1-3)GalNAc
Summary of the method: as §1

[1] = biological target: GalNAc(a1-3)GalNAc(a1-3)Gal(a1-4)Gal(b1-4)GlcNAc
Summary of the method: as §1

[2] = biological target: GalNAc(a1-3)GalNAc(b1-3)Gal(a1-4)Gal(b1-4)GlcNAc
Summary of the method: as §1

Glc(b1-4)Glc = biological target: Glc(b1-4)Glc
Summary of the method: as §1

Glc(b1-6)Glc = biological target: Glc(b1-6)Glc
Summary of the method: as §1

GlcA(b1-3)Gal = biological target: GlcA(b1-3)Gal
Summary of the method: as §1

[3] = biological target: GlcA3S(b1-3)Gal(b1-4)GlcNAc(b1-3)Gal(b1-4)Glc
Summary of the method: as §1

[4] = biological target: GlcNAc(a1-3)Gal(b1-4)GlcNAc
Summary of the method: as §1

[5] = biological target: GlcNAc(a1-4)Gal(b1-4)GalNAc
Summary of the method: as §1

[6] = biological target: GlcNAc(a1-4)Gal(b1-4)GlcNAc(b1-3)Gal(b1-4)GlcNAc
Summary of the method: as §1

[7] = biological target: GlcNAc(a1-4)Gal(b1-4)GlcNAc(b1-3)Gal(b1-4)GlcNAc(b1-3)Gal(b1-4)GlcNAc
Summary of the method: as §1

[8] = biological target: GlcNAc(b1-2)[GlcNAc(b1-4)]Man(a1-3)[GlcNAc(b1-4)][GlcNAc(b1-2)[GlcNAc(b1-6)]Man(a1-6)]Man(b1-4)GlcNAc(b1-4)[Fuc(a1-6)]GlcNAc
Summary of the method: as §1

[9] = biological target: GlcNAc(b1-2)[GlcNAc(b1-6)]Man(a1-6)[GlcNAc(b1-2)Man(a1-3)][GlcNAc(b1-4)]Man(b1-4)GlcNAc(b1-4)GlcNAc
Summary of the method: as §1

[10] = biological target: GlcNAc(b1-3)Gal(b1-4)GlcNAc(b1-3)Gal(b1-4)GlcNAc(b1-2)Man(a1-3)[GlcNAc(b1-3)Gal(b1-4)GlcNAc(b1-3)Gal(b1-4)GlcNAc(b1-2)Man(a1-6)]Man(b1-4)GlcNAc(b1-4)[Fuc(a1-6)]GlcNAc
Summary of the method: as §1

[11] = biological target: GlcNAc(b1-3)Gal(b1-4)GlcNAc(b1-3)Gal(b1-4)GlcNAc(b1-3)Gal(b1-4)GlcNAc(b1-2)Man(a1-3)[GlcNAc(b1-3)Gal(b1-4)GlcNAc(b1-3)Gal(b1-4)GlcNAc(b1-3)Gal(b1-4)GlcNAc(b1-2)Man(a1-6)]Man(b1-4)GlcNAc(b1-4)GlcNAc
Summary of the method: as §1

[12] = biological target: GlcNAc(b1-3)Gal(b1-4)GlcNAc(b1-3)Gal(b1-4)GlcNAc(b1-3)Gal(b1-4)GlcNAc(b1-2)Man(a1-3)[GlcNAc(b1-3)Gal(b1-4)GlcNAc(b1-3)Gal(b1-4)GlcNAc(b1-3)Gal(b1-4)GlcNAc(b1-2)Man(a1-6)]Man(b1-4)GlcNAc(b1-4)[Fuc(a1-6)]GlcNAc
Summary of the method: as §1

Kdn(a2-3)Gal(b1-4)GlcNAc = biological target: Kdn(a2-3)Gal(b1-4)GlcNAc
Summary of the method: as §1

[13] = biological target: Neu5Ac(a2-3)Gal(b1-3)GalNAc(b1-3)Gal(a1-4)Gal(b1-4)Glc
Summary of the method: as §1

[14] = biological target: Neu5Ac(a2-3)Gal(b1-3)GalNAc(b1-4)[Neu5Ac(a2-8)Neu5Ac(a2-3)]Gal(b1-4)Glc
Summary of the method: as §1

[15] = biological target: Neu5Ac(a2-3)Gal(b1-3)[Fuc(a1-4)]GlcNAc(b1-3)Gal(b1-4)[Fuc(a1-3)]GlcNAc
Summary of the method: as §1

[16] = biological target: Neu5Ac(a2-3)Gal(b1-4)GlcNAc(b1-3)Gal(b1-4)GlcNAc
Summary of the method: as §1

[17] = biological target: Neu5Ac(a2-3)Gal(b1-4)GlcNAc(b1-3)Gal(b1-4)GlcNAc(b1-3)Gal(b1-4)GlcNAc
Summary of the method: as §1

[18] = biological target: Neu5Ac(a2-3)Gal6S(b1-4)GlcNAc
Summary of the method: as §1

[19] = biological target: Neu5Ac(a2-6)Gal(b1-4)GlcNAc(b1-2)Man(a1-3)[Gal(b1-4)GlcNAc(b1-2)Man(a1-6)]Man(b1-4)GlcNAc(b1-4)GlcNAc
Summary of the method: as §1

[20] = biological target: Neu5Ac(a2-6)Gal(b1-4)GlcNAc(b1-3)Gal(b1-4)GlcNAc(b1-3)Gal(b1-4)GlcNAc(b1-2)Man(a1-3)[Neu5Ac(a2-6)Gal(b1-4)GlcNAc(b1-3)Gal(b1-4)GlcNAc(b1-3)Gal(b1-4)GlcNAc(b1-2)Man(a1-6)]GalNAc
Summary of the method: as §1

[21] = biological target: Neu5Ac(a2-6)Gal(b1-4)GlcNAc(b1-3)Gal(b1-4)[Fuc(a1-3)]GlcNAc(b1-3)Gal(b1-4)[Fuc(a1-3)]GlcNAc
Summary of the method: as §1

Neu5Ac(b2-6)GalNAc = biological target: Neu5Ac(b2-6)GalNAc
Summary of the method: as §1

[22] = biological target: Neu5Ac9Ac(a2-6)Gal(b1-4)GlcNAc
Summary of the method: as §1

B1: HPA (Helix pomatia), Q575S3 (protein)
chain: MWAHLTGLLLICALSLSAAQRAQTGEIDCGSDSSWPKDPSDNPNRDNTREIVKHVTFSPQFCREPKVILSVTTLDAEHTKNLRYEARLKSVSPSGLSASCYSWHDGTIYRMKLSWLAVED
B1 was tested, and the “glycan array binding signal (z-score)” value (GalNAc(a1-3)Gal) was 4.18, the “glycan array binding signal (z-score)” value (GalNAc(a1-3)GalNAc) was 4.53 and the “glycan array binding signal (z-score)” value [1] was 5.04. For the same binder, the “glycan array binding signal (z-score)” value [2] was 5.7, the “glycan array binding signal (z-score)” value (Glc(b1-4)Glc) was -0.26 and the “glycan array binding signal (z-score)” value (Glc(b1-6)Glc) was -0.266. For the same binder, the “glycan array binding signal (z-score)” value (GlcA(b1-3)Gal) was -0.262, the “glycan array binding signal (z-score)” value [3] was -0.256 and the “glycan array binding signal (z-score)” value [4] was 4.69. For the same binder, the “glycan array binding signal (z-score)” value [5] was 1.46, the “glycan array binding signal (z-score)” value [6] was 4.37 and the “glycan array binding signal (z-score)” value [7] was 4.21. The “glycan array binding signal (z-score)” value [8] was 0.175, the “glycan array binding signal (z-score)” value [9] was -0.24 and the “glycan array binding signal (z-score)” value [10] was -0.243. For the same binder, the “glycan array binding signal (z-score)” value [11] was -0.257, the “glycan array binding signal (z-score)” value [12] was -0.241 and the “glycan array binding signal (z-score)” value (Kdn(a2-3)Gal(b1-4)GlcNAc) was -0.262. For the same binder, the “glycan array binding signal (z-score)” value [13] was -0.243, the “glycan array binding signal (z-score)” value [14] was -0.245 and the “glycan array binding signal (z-score)” value [15] was -0.209. The “glycan array binding signal (z-score)” value [16] was -0.267, the “glycan array binding signal (z-score)” value [17] was -0.265 and the “glycan array binding signal (z-score)” value [18] was -0.273. For the same binder, the “glycan array binding signal (z-score)” value [19] was -0.261, the “glycan array binding signal (z-score)” value [20] was -0.164 and the “glycan array binding signal (z-score)” value [21] was -0.253. The “glycan array binding signal (z-score)” value (Neu5Ac(b2-6)GalNAc) was -0.269 and the “glycan array binding signal (z-score)” value [22] was -0.274.
